# According to PubChem BioAssay (EPA / NIEHS):
# Some compounds were tested as several samples or in several runs, with calls that do not always agree. The source made the active and inactive calls. How the source made its calls: active means hit-call score of the fitted dose curve at least 0.9, where 1 is the maximum; inactive means score below 0.9.
# Experiments:
# [1] = read-out: Interleukin-1 alpha (IL1a), IL1A (gene 3552); experiment: BSK_LPS_IL1a: BioMAP Diversity Plus: LPS Assay for Interleukin-1 alpha (IL1a) Biomarker Activity (AID 2283080); conditions: primary human HUVEC with PBMC; actives raise or lower the signal
# Procedure, shortened: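 Human umbilical vein endothelial cells co-cultured with peripheral blood mononuclear cells were LPS-stimulated and exposed to test chemicals for 24 h. IL-1 alpha was quantified by ELISA, with bidirectional curve fitting against DMSO as the negative control and baseline.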
# [2] = read-out: Monocyte Chemoattractant Protein-1 (MCP1), CCL2 (gene 6347); experiment: BSK_LPS_MCP1: BioMAP Diversity Plus: LPS Assay for Monocyte Chemoattractant Protein-1 (MCP1) Biomarker Activity (AID 2283081); conditions: primary human HUVEC with PBMC; actives raise or lower the signal;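 on AC50: secreted MCP-1 protein quantified by ELISA in culture supernatant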
# Procedure, shortened: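 HUVEC plus PBMC co-culture (human primary cells, LPS system) exposed to test chemical for 24 h; MCP-1 measured by ELISA. Bidirectional curve fitting against DMSO baseline; parallel SRB total-protein staining flags overt cytotoxicity.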
# [3] = BSK_LPS_PGE2: BioMAP Diversity Plus: LPS Assay for Prostaglandin E2 (PGE2) Biomarker Activity (AID 2283082); conditions: primary human HUVEC with PBMC; actives raise or lower the signal;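 on AC50: secreted prostaglandin E2 measured by ELISA in LPS-stimulated co-culture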
# Procedure, shortened: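 Endpoint derived from bidirectional curve fitting versus DMSO of ELISA-measured PGE2 in LPS-stimulated human primary vascular co-culture (HUVEC with PBMC) harvested at 24 h.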
# [4] = read-out: Macrophage colony-stimulating factor (MCSF), CSF1 (gene 1435); experiment: BSK_LPS_MCSF: BioMAP Diversity Plus: LPS Assay for Macrophage colony-stimulating factor (MCSF) Biomarker Activity (AID 2283083); conditions: primary human HUVEC with PBMC; actives raise or lower the signal
# Procedure, shortened: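 Human umbilical vein endothelial cells co-cultured with peripheral blood mononuclear cells were exposed to compound for 24 h. M-CSF levels were measured by ELISA, and bidirectional curve fitting used DMSO as the negative control and baseline.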
# [5] = read-out: Tissue Factor, F3 (gene 2152); experiment: BSK_LPS_TissueFactor: BioMAP Diversity Plus: LPS Assay for Tissue Factor Biomarker Activity (AID 2283084); conditions: primary human HUVEC with PBMC; actives raise or lower the signal
# Procedure, shortened: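 Human umbilical vein endothelial cells co-cultured with peripheral blood mononuclear cells were dosed and stimulated with LPS. Cell-surface CD142 was quantified by ELISA at 24 h. Activity was fitted bidirectionally against DMSO baseline.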
# [6] = read-out: Tumor necrosis factor (Homo sapiens) (UniProt P01375); experiment: BSK_LPS_TNFa: BioMAP Diversity Plus: LPS Assay for Tumour Necrosis Factor alpha (TNFa) Biomarker Activity (AID 2283085); conditions: primary human HUVEC with PBMC; actives raise or lower the signal
# Procedure, shortened: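 Primary human vascular co-culture of HUVEC and PBMC; TNFa ELISA 24 h after treatment, analysed as increase or decrease relative to DMSO control.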
# [7] = read-out: Vascular cell adhesion molecule 1 (VCAM1), VCAM1 (gene 7412); experiment: BSK_LPS_VCAM1: BioMAP Diversity Plus: LPS Assay for Vascular cell adhesion molecule 1 (VCAM1) Biomarker Activity (AID 2283086); conditions: primary human HUVEC with PBMC; actives raise or lower the signal
# Procedure, shortened: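 Primary human vascular co-culture (umbilical vein endothelium plus PBMC) stimulated with LPS received chemical; 24 h later VCAM-1 was read by ELISA. Overt cytotoxicity was assessed by sulforhodamine B staining of parallel cultures at the same time point.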
# CD38, CD38 (gene 952) = experiment: BSK_SAg_CD38: BioMAP Diversity Plus: SAg Assay for CD38 Biomarker Activity (AID 2283087); conditions: primary human HUVEC with PBMC; actives raise or lower the signal
# Procedure, shortened: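 Fluorescence ELISA of cell-surface CD38 served as the read-out, with either increase or decrease fitted against DMSO controls. Cells were a human umbilical vein endothelium plus PBMC co-culture under SEB/TSST-1 stimulation, measured 24 h after dosing.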
# [8] = read-out: Monocyte Chemoattractant Protein-1 (MCP1), CCL2 (gene 6347); experiment: BSK_SAg_MCP1: BioMAP Diversity Plus: SAg Assay for Monocyte Chemoattractant Protein-1 (MCP1) Biomarker Activity (AID 2283090); conditions: primary human HUVEC with PBMC; actives raise or lower the signal
# Procedure, shortened: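 MCP-1 levels in the endothelial–PBMC SAg co-culture were quantified by ELISA at 24 h post-dosing; both increases and decreases versus DMSO scored. Cytotoxicity monitored by SRB total protein in parallel cultures.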
# [9] = read-out: E-selectin (Homo sapiens) (UniProt P16581); experiment: BSK_SAg_Eselectin: BioMAP Diversity Plus: SAg Assay for Eselectin Biomarker Activity (AID 2283091); conditions: primary human HUVEC with PBMC; actives raise or lower the signal
# Procedure, shortened: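 HUVEC co-cultured with PBMC, compound dosed then read at 24 h; E-selectin measured by ELISA. Activity fitted bidirectionally against DMSO as negative control and baseline.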
# [10] = read-out: Monokine induced gamma interferon (MIG), CXCL9 (gene 4283); experiment: BSK_SAg_MIG: BioMAP Diversity Plus: SAg Assay for Monokine induced gamma interferon (MIG) Biomarker Activity (AID 2283092); conditions: primary human HUVEC with PBMC; actives raise or lower the signal
# Procedure, shortened: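 Values reflect bidirectional fitting of ELISA-measured MIG against DMSO vehicle, taken 24 h after dosing of a co-culture of human umbilical vein endothelial cells and peripheral blood mononuclear cells.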
# [11] = BSK_SAg_PBMCCytotoxicity: PBMC Cytotoxicity Assessment in the BioMAP Diversity Plus: SAg Assay (AID 2283093); conditions: primary human HUVEC with PBMC;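 further: PBMC viability measured as Alamar Blue reduction fluorescence at 546/580 nm; fitted both ways against DMSO so a hit may be loss or gain of signal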;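 on AC50: PBMC superantigen activated with SEB plus TSST-1 one hour after compound addition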
# Procedure, shortened: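 Compound added to 75,000 PBMC/well for 1 h; SEB and TSST-1 then added at 20 ng/mL final each; 90 h incubation; Alamar Blue 6 h; read 546/580 nm ex/em. Activity fitted bidirectionally relative to DMSO baseline.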
# [12] = read-out: Interleukin-8 (IL8), CXCL8 (gene 3576); experiment: BSK_SAg_IL8: BioMAP Diversity Plus: SAg Assay for Interleukin-8 (IL8) Biomarker Activity (AID 2283094); conditions: primary human HUVEC with PBMC; actives raise or lower the signal
# Procedure, shortened: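 In this co-culture of human umbilical vein endothelium with peripheral blood mononuclear cells, IL-8 is assayed by ELISA at 24 h. DMSO serves as baseline for bidirectional curve fitting.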
# [13] = BSK_SAg_Proliferation: Cell Proliferation Assessment in the BioMAP Diversity Plus: SAg Assay (AID 2283095); conditions: primary human HUVEC with PBMC;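 further: relative cell number as total protein by SRB absorbance in sub-confluent culture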
# Procedure, shortened: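 Readout is SRB-stained protein (560 nm) in a primary human HUVEC and PBMC co-culture; sub-confluent cultures are read at 96 h. Activity is fitted bidirectionally using DMSO as baseline.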
# [14] = BSK_SAg_SRB: Viability Assessment in the BioMAP Diversity Plus: SAg Assay (AID 2283096); conditions: primary human HUVEC with PBMC;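 further: cells read one day after compound addition; hits may be either gain or loss of signal compared with DMSO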
# Procedure, shortened: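 Total protein by sulforhodamine B staining, 24 h after dosing, in HUVEC–PBMC co-culture; DMSO-referenced bidirectional fitting.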
# E-selectin (Homo sapiens), sequence (P16581 whole entry, looked up): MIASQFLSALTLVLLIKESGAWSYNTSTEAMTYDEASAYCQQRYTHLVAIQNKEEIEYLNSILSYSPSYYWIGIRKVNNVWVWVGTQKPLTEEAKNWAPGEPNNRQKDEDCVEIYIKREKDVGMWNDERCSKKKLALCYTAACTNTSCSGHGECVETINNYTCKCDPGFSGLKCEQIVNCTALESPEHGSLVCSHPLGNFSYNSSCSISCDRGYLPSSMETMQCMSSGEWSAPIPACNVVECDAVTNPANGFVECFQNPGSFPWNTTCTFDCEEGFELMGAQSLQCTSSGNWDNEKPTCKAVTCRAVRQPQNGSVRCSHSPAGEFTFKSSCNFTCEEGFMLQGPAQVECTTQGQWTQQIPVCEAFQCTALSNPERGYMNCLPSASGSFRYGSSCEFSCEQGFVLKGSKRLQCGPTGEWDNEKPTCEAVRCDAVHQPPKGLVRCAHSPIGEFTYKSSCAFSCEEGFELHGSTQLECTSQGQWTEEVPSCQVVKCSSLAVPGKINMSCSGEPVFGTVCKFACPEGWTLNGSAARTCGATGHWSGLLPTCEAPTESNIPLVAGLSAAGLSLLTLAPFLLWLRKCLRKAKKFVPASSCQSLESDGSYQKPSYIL
# Tumor necrosis factor (Homo sapiens), sequence (P01375 whole entry, looked up): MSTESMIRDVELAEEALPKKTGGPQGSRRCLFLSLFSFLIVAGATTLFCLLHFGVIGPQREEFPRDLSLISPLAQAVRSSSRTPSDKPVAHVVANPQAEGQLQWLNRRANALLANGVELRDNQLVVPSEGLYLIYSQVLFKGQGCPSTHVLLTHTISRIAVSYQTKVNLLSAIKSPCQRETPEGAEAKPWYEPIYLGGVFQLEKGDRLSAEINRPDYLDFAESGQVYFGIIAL
smiles,measurement,setting,value
c1ccc2c(c1)[nH]c1ccccc12,outcome,[1],inactive
same,outcome,[2],inactive
same,outcome,[3],inactive
same,outcome,[4],inactive
same,outcome,[5],inactive
same,outcome,[6],inactive
same,outcome,[7],inactive
same,outcome,"CD38, CD38 (gene 952)",inactive
same,outcome,[8],inactive
same,outcome,[9],inactive
same,outcome,[10],inactive
same,outcome,[11],inactive
same,AC50,[12],2.72 µM (active)
same,outcome,[12],inactive
same,outcome,[13],inactive
same,outcome,[14],inactive
Nc1nc(N)nc(-c2ccccc2)n1,outcome,[1],inactive
same,outcome,[2],inactive
same,outcome,[3],inactive
same,outcome,[4],inactive
same,outcome,[5],inactive
same,outcome,[6],inactive
same,outcome,[7],inactive
same,outcome,"CD38, CD38 (gene 952)",inactive
same,outcome,[8],inactive
same,outcome,[9],inactive
same,outcome,[10],inactive
same,outcome,[11],inactive
same,outcome,[12],inactive
same,outcome,[13],inactive
same,outcome,[14],inactive
CCc1cccc(C)c1N(C(=O)CS(=O)(=O)O)C(C)COC (stereo unspecified),outcome,[1],inactive
same,outcome,[2],inactive
same,outcome,[3],inactive
same,outcome,[4],inactive
same,outcome,[5],inactive
same,outcome,[6],inactive
same,outcome,[7],inactive
same,outcome,"CD38, CD38 (gene 952)",inactive
same,outcome,[8],inactive
same,outcome,[9],inactive
same,outcome,[10],inactive
same,outcome,[11],inactive
same,outcome,[12],inactive
same,outcome,[13],inactive
same,outcome,[14],inactive
C=CC(=O)OCC(C)OCC(C)OCC(C)OC(=O)C=C (stereo unspecified),AC50,[1],9.53 µM (active)
same,AC50,[2],9.18 µM (active)
same,AC50,[3],5.46 µM (active)
same,AC50,[4],10 µM (active)
same,AC50,[5],10.6 µM (active)
same,outcome,[6],inactive
same,AC50,[7],8.45 µM (active)
same,AC50,"CD38, CD38 (gene 952)",7.74 µM (active)
same,AC50,[8],10.5 µM (active)
same,AC50,[9],5.5 µM (active)
same,AC50,[10],20 µM (active)
same,AC50,[11],5.29 µM (active)
same,AC50,[12],3.14 µM (active)
same,AC50,[13],2.88 µM (active)
same,AC50,[14],21.6 µM (active)
CCCCCCCCCCCC(C)=O,outcome,[1],inactive
same,outcome,[2],inactive
same,outcome,[3],inactive
same,outcome,[4],inactive
same,outcome,[5],inactive
same,AC50,[6],29.2 µM (active)
same,AC50,[7],30.8 µM (active)
same,AC50,"CD38, CD38 (gene 952)",31.6 µM (active)
same,AC50,[8],31.1 µM (active)
same,AC50,[9],33.3 µM (active)
same,outcome,[10],inactive
same,AC50,[11],32 µM (active)
same,AC50,[12],33.8 µM (active)
same,AC50,[13],34 µM (active)
same,outcome,[14],inactive
Oc1c(Cl)cc(Cl)c(Cl)c1Cl,outcome,[1],inactive
same,AC50,[2],31.5 µM (active)
same,outcome,[3],inactive
same,AC50,[4],26 µM (active)
same,AC50,[5],20 µM (active)
same,outcome,[6],inactive
same,AC50,[7],20 µM (active)
same,AC50,"CD38, CD38 (gene 952)",20 µM (active)
same,AC50,[8],31.2 µM (active)
same,AC50,[9],20 µM (active)
same,AC50,[10],32.2 µM (active)
same,AC50,[11],0.0683 µM (active)
same,AC50,[12],29.9 µM (active)
same,AC50,[13],20 µM (active)
same,AC50,[14],20 µM (active)
COC(OC)(C(=O)c1ccccc1)c1ccccc1,AC50,[1],0.0387 µM (active)
same,outcome,[2],inactive
same,outcome,[3],inactive
same,outcome,[4],inactive
same,outcome,[5],inactive
same,outcome,[6],inactive
same,outcome,[7],inactive
same,outcome,"CD38, CD38 (gene 952)",inactive
same,outcome,[8],inactive
same,outcome,[9],inactive
same,outcome,[10],inactive
same,outcome,[11],inactive
same,outcome,[12],inactive
same,outcome,[13],inactive
same,outcome,[14],inactive
Nc1cccc(N)n1,outcome,[1],inactive
same,outcome,[2],inactive
same,outcome,[3],inactive
same,outcome,[4],inactive
same,outcome,[5],inactive
same,outcome,[6],inactive
same,outcome,[7],inactive
same,outcome,"CD38, CD38 (gene 952)",inactive
same,outcome,[8],inactive
same,outcome,[9],inactive
same,outcome,[10],inactive
same,outcome,[11],inactive
same,outcome,[12],inactive
same,outcome,[13],inactive
same,outcome,[14],inactive
